Assay [1] in a line: ACEA_ER_AUC_viability: ACEA Biosciences xCELLigence Real-Time Cell Analysis on Estrogen Receptor Agonism for Viability (AID 2283782).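 Also: hit means loss of impedance signal meaning reduced cell growth or viability.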 Put shortly: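 Continuous-exposure impedance cell analysis uses T-47D cells in charcoal-stripped serum, eight 1:4 dilutions topping at 100 uM final, biological duplicate. Area under the growth curve at 80 h is fitted against DMSO baseline.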
The target of assay [2] is GAL4 Transcription Factor (Internal Marker), GAL4 (gene 855828) (UniProt P04386). Nature of the assay: ATG_GAL4_XSP1: Attagene TRANS-FACTORIAL Multi-Species (XSP1) HepG2 Assay for GAL4 Transcription Factor (Internal Marker) (AID 2283789). The method in brief: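 This background-control endpoint measures GAL4-driven reporter mRNA via RT-PCR and capillary electrophoresis of labelled fragments. Transiently transfected HepG2 cells were treated 24 h, with 3 nM 6-alpha-fluorotestosterone included, and gain-of-signal was fitted against DMSO.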
GAL4 Transcription Factor (Internal Marker), GAL4 (gene 855828), sequence (P04386 whole entry, looked up, the tested form may be a part): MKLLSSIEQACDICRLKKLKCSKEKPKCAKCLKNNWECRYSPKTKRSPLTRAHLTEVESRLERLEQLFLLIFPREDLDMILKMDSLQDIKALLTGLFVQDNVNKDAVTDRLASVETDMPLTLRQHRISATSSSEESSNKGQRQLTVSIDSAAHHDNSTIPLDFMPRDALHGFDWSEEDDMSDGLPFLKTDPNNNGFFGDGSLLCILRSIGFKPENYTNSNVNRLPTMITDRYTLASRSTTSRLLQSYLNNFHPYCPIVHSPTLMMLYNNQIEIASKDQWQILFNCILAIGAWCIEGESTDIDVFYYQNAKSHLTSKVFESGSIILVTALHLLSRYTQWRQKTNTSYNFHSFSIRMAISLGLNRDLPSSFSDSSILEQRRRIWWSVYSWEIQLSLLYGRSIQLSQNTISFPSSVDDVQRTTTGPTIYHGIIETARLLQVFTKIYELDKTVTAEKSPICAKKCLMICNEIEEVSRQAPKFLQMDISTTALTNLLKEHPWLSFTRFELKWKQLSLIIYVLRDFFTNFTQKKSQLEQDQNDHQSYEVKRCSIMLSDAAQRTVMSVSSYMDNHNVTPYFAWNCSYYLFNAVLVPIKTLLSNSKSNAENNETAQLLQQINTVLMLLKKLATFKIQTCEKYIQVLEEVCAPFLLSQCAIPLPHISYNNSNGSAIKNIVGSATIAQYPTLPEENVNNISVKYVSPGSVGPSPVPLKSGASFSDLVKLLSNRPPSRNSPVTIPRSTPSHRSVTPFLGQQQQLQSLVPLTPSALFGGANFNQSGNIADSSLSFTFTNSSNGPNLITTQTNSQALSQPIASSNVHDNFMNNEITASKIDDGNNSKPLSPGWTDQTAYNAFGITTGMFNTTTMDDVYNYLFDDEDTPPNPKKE

The nature of assay [3]: ATG_M_19_XSP1: Attagene TRANS-FACTORIAL Multi-Species (XSP1) HepG2 Assay for M19 Transcription Factor (Internal Marker) (AID 2283798). The method in brief:
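Readout is reporter mRNA induction quantified via RT-PCR, 6-FAM labeling, HpaI digestion and capillary electrophoresis, fitted in the positive direction versus DMSO baseline. Transfected HepG2 cells exposed 24 h, medium including 3 nM 6-alpha-fluorotestosterone.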

For assay [4], the target named is Peroxisome proliferator-activated receptor gamma (Homo sapiens) (UniProt P37231). Nature of the assay: ATG_hPPARg_XSP1: Attagene TRANS-FACTORIAL Multi-Species (XSP1) HepG2 Assay for human Peroxisome Proliferator-activated Receptor gamma (PPARg) (AID 2283800). The procedure: ATG_XSP1_multi-species_TRANS is a cell-based, multiplexed assay created by modifying the existing Attagene TRANS-FACTORIAL system to include a panel of nuclear receptors from some or all the following species: human (Homo sapiens), mouse (Mus musculus), frog (Xenopus laevis), zebrafish (Danio rerio), chicken (Gallus gallus), and turtle (Chrysemys picta). The ECOTOX-FACTORIAL format uses HepG2, a human liver cell line, with measurements taken at 24 hours after chemical dosing in a 24-well plate. Xsp1 included 3 nM 6-alpha-fluorotestosterone to partially stimulate the androgen receptor.ATG_hPPARg_XSP1 is one of 29 assay components measured or calculated from the ATG_XSP1_multi-species_TRANS assay. It is designed to make measurements of mRNA induction, a form of inducible reporter, as detected with fluorescence intensity signals by Reverse transcription polymerase chain reaction (RT-PCR) and Capillary electrophoresis technology.The assay endpoint ATG_hPPARg_XSP1 was analyzed in the positive analysis fitting direction relative to DMSO as the negative control and baseline of activity. Using a type of inducible reporter, measures of mRNA for gain-of-signal activity can be used to understand the reporter gene at the transcription factor-level as they relate to the gene PPARg. Furthermore, this assay endpoint can be referred to as a primary readout, because this assay has produced multiple assay endpoints where this one serves a reporter gene function. To generalize the intended target to other relatable targets, this assay endpoint is annotated to the nuclear receptor intended target family, where the subfamily is non-steroidal.
Peroxisome proliferator-activated receptor gamma (Homo sapiens), sequence (P37231 whole entry, looked up): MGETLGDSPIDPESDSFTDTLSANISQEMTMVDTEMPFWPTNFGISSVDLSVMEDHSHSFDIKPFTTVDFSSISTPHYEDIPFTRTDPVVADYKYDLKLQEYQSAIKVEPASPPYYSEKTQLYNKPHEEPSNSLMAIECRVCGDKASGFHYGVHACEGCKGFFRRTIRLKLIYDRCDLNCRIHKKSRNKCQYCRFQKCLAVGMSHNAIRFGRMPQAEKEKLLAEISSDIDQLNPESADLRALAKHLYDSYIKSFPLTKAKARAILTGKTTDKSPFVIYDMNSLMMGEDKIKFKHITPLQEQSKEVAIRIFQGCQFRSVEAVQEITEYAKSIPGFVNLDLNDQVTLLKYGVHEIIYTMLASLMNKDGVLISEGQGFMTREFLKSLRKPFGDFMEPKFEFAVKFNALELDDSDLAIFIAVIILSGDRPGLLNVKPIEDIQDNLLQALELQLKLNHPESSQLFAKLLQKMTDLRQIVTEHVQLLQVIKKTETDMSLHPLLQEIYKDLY
Human liver HepG2 cells are transiently transfected with multiple reporter transcription units (MRTUs) in 6-well plates using FuGene 6 reagent (Roche; 3 ml FuGene/1 mg DNA). The MRTU constructs are regulated by a cis-regulating element (promoter). […] A major difference between the CIS and TRANS system is that in CIS activities of endogenous TFs are measured, whereas the TRANS assay evaluates changes in activities of exogenous, chimeric NR-Gal4 proteins. […] At the end of 24 hour incubation, total RNA was isolated using TriZol reagent (Invitrogen). The isolated RNA is then reverse-transcribed using oligo(dT) primer and Mo-MLV reverse transcriptase (Invitrogen) with DNAse I (Ambion) treatment for 30 min. The one-tenth of the produced cDNA was amplified by PCR using Taq DNA polymerase (Invitrogen) and two reporter sequence-specific primers. The PCR products were fluorescently labeled by primer extension with 6-arboxyfluorescein (6-FAM) 5'-labeled reporter sequence-specific primer (2 min at 95 C, 20 s at 68 C and 10 min at 72 C) and these products were digested with 5U of HpaI (New England Biolabs) for 2h at 37 C. The fragments were purified using Qiaquick PCR columns (Qiagen), analyzed on an ABI 3130xL genetic analyzer (Applied Biosystems) with peak positions identified by using a set of X-rhodamine (ROX)-labeled MapMarker1000 molecular weight standards (BioVentures). The raw capillary electrophoresis data was processed using Attagraph software (Attagene).

In a further assay the target is AR (gene 367) (UniProt P10275). Nature of the assay: ACEA_AR_agonist_80hr: ACEA Biosciences xCELLigence Real-Time Cell Analysis on Androgen Receptor Agonism for Proliferation (AID 2283783).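 Also: hits increase impedance growth signal above DMSO baseline.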 Put shortly:
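Real-time cell-growth kinetics were recorded by electrode impedance in 22Rv1 cells exposed to test chemicals up to 100 uM final; the 80 h timepoint served as the readout, fitted upward relative to DMSO controls, in biological duplicate.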

In assay [5] the test system is turtle Androgen Receptor (AR), gene 101947425. Nature of the assay: ATG_trAR_XSP1: Attagene TRANS-FACTORIAL Multi-Species (XSP1) HepG2 Assay for turtle Androgen Receptor (AR) (AID 2283786). The method in brief: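 Partial androgen stimulation is provided by 3 nM 6-alpha-fluorotestosterone in a multi-species trans-factorial panel expressing a turtle AR–GAL4 fusion in HepG2. After 24 h, reporter mRNA is measured by RT-PCR and capillary electrophoresis and fitted upward against DMSO.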

Assay [6] in a line: ATG_M_32_XSP1: Attagene TRANS-FACTORIAL Multi-Species (XSP1) HepG2 Assay for M32 Transcription Factor (Internal Marker) (AID 2283799). The method in brief:
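Reporter transcripts from the M32 internal-control unit measured by RT-PCR, FAM labelling, HpaI digestion and capillary electrophoresis after 24 h compound exposure of transfected HepG2, 3 nM 6-alpha-fluorotestosterone included; DMSO baseline, positive-direction fit.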

Assay [7] deals with Estrogen receptor beta (Homo sapiens) (UniProt Q92731). Nature of the assay: ATG_hERb_XSP1: Attagene TRANS-FACTORIAL Multi-Species (XSP1) HepG2 Assay for human Estrogen Receptor (ESR2) (AID 2283788). Put shortly:
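Multiplexed trans-activation in transfected HepG2: ERβ-Gal4 reporter transcripts after 24 h treatment, detected by RT-PCR plus capillary electrophoresis.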

Assay [8] in a line: ATG_M_06_XSP1: Attagene TRANS-FACTORIAL Multi-Species (XSP1) HepG2 Assay for M06 Transcription Factor (Internal Marker) (AID 2283790). The method in brief:
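This background-control readout tracks M06 reporter mRNA, measured by RT-PCR and capillary electrophoresis. HepG2 cells transiently carrying the GAL4-UAS reporter panel were dosed for 24 h with 3 nM 6-alpha-fluorotestosterone added for partial AR stimulation; increases were scored relative to DMSO.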

The nature of assay [9]: ATG_M_61_XSP1: Attagene TRANS-FACTORIAL Multi-Species (XSP1) HepG2 Assay for M61 Transcription Factor (Internal Marker) (AID 2283797). The method in brief: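 Background-control readout: reporter transcripts measured by RT-PCR and capillary electrophoresis 24 h after dosing transiently transfected HepG2 multi-reporter cells, with 3 nM 6-alpha-fluorotestosterone present. Fitted in the positive direction relative to DMSO.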

Records with an inconclusive call do not appear. Some compounds were tested as several samples or in several runs, with calls that do not always agree. Calls of active or inactive are those of the source. The calls were made as follows: active = hit-call score of the fitted dose curve at least 0.9, where 1 is the maximum; inconclusive = response in the unintended direction; inactive = score below 0.9.

AR (gene 367), sequence (P10275 whole entry, looked up): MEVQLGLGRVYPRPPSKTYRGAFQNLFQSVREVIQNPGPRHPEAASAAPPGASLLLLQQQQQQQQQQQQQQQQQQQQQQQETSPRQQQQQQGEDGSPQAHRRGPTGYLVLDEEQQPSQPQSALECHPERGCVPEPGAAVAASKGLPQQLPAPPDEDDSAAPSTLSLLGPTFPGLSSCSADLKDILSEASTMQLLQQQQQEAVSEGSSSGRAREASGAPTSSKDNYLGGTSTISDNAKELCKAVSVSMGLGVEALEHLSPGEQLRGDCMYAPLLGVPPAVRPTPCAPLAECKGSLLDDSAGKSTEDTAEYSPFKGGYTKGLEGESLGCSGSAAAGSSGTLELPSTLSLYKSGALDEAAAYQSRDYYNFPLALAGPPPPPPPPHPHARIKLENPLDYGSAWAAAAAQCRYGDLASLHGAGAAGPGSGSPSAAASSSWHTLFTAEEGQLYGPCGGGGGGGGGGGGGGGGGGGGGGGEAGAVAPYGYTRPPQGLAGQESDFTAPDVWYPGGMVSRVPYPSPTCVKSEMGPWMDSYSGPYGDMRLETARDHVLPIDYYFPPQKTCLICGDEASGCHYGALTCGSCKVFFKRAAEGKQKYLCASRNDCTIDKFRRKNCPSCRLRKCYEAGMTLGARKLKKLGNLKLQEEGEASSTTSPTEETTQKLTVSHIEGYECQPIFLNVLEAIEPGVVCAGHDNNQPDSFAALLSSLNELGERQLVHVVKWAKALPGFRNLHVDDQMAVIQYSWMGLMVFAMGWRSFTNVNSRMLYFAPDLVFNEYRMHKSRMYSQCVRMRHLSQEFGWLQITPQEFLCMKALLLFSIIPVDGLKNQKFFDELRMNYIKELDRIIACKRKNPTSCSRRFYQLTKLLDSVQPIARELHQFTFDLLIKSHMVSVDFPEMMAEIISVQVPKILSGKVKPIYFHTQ
Estrogen receptor beta (Homo sapiens), sequence (Q92731 whole entry, looked up, the tested form may be a part): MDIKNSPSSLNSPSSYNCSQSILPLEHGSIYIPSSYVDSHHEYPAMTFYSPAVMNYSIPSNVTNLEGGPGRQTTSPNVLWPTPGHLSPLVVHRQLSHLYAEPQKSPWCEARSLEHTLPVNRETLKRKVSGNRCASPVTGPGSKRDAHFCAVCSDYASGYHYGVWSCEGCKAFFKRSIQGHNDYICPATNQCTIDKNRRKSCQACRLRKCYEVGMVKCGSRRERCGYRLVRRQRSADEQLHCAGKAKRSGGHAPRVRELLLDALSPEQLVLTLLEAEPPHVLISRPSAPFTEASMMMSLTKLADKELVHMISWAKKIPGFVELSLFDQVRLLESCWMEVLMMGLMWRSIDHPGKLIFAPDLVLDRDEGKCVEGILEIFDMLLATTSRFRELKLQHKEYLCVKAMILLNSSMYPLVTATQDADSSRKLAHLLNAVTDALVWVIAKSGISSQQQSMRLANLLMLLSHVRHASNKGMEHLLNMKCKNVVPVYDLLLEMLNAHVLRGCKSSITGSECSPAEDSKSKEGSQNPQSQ

The term AC50 denotes the midpoint of the concentration-response curve, whichever way the signal moves. As for `CCOCN(C(=O)CCl)c1c(C)cccc1CC`, the AC50 in assay [1] is 79.5 µM (active); in [4], 0.727 µM (active). The molecule was classed as inactive in assay [2] and in assay [3].

Consider `ClC1C(Cl)C(Cl)C(Cl)C(Cl)C1Cl` (stereo not given), for which, in assay [1], the half-maximal activity concentration (AC50) was 60.1 µM (active) and the call was inactive.

With `COc1nn(CSP(=S)(OC)OC)c(=O)s1`, in assay [1], the result was inactive.

Take `CNC(=O)Oc1cccc(N=CN(C)C)c1`: the AC50 in [1] was 50.5 µM (active).

In the case of `CNC(=O)Oc1ccccc1OC(C)C`, in [1], the outcome was inactive.

Consider `C#CCN1C(=O)COc2cc(F)c(N3C(=O)C4=C(CCCC4)C3=O)cc21`, for which, in the assay with AR (gene 367), the molecule was classed as inactive.

With `O=S(=O)(O)C(F)(F)C(F)(F)C(F)(F)C(F)(F)C(F)(F)C(F)(F)C(F)(F)C(F)(F)F`, the AC50 in [1] was 80 µM (active); in [5], 130 µM (active). In addition, the call in [1], in [3] and in assay [6] was inactive.

Turning to `OCCOc1ccccc1`, the call in [1] was inactive.

Take `O=C(Nc1ccccc1)Nc1cnns1`: the outcome in assay [1] was inactive.

In the case of `CCN(CC)C(=O)SCc1ccc(Cl)cc1`, the half-maximal activity concentration (AC50) in assay [1] is 75.9 µM (active).

`CC(C)OC(=O)Nc1cccc(Cl)c1`: in [1], the AC50 is 79.6 µM (active).

As to `Oc1cc(Cl)ccc1Oc1ccc(Cl)cc1Cl`, the figures for the half-maximal activity concentration (AC50) in [1] and in assay [4] were 21.9 µM (active) [middle of 6 runs] and 9.39 µM (active), respectively. Further, the molecule was classed as inactive in assay [7], in assay [2], in [8], in [9] and in assay [6].

For the molecule `O=C(O)C(F)(F)C(F)(F)C(F)(F)C(F)(F)C(F)(F)C(F)(F)C(F)(F)F`, the call in assay [1] was inactive.

Turning to `Oc1ccc(Cl)cc1Cc1ccccc1`, the half-maximal activity concentration (AC50) in assay [1] was 18.3 µM (active) [middle of 9 runs]. Besides, the molecule was classed as inactive (with AR (gene 367); in assay [7]; in [8]; in assay [9]).

Regarding `O=C(O)CCCOc1ccc(Cl)cc1Cl`, the outcome in assay [1] was inactive.

Regarding `O=S1OCC2C(CO1)C1(Cl)C(Cl)=C(Cl)C2(Cl)C1(Cl)Cl` (stereo not given), the AC50 in [1] was 71.8 µM (active). In addition, the result (with AR (gene 367); in assay [8]; in [9]; in assay [3]; in assay [4]) was inactive.

In the case of `CC(C)(C)C(O)/C(=C\c1ccc(Cl)cc1Cl)n1cncn1` (stereo not given), the AC50 in assay [1] is 81.1 µM (active).

Regarding `CCCN(CCOc1c(Cl)cc(Cl)cc1Cl)C(=O)n1ccnc1`, the AC50 in assay [1] is 74.9 µM (active); in assay [4], 33.4 µM (active). The molecule was classed as inactive in assay [7], in assay [3] and in assay [6].

For `CCC(C)Nc1c([N+](=O)[O-])cc(C(C)(C)C)cc1[N+](=O)[O-]` (stereo not given), the result in assay [1] was inactive.

With `CN1CSC(=S)N(C)C1`, the concentration at half-maximal activity (AC50) in assay [1] is 39.7 µM (active).

With `COP(=S)(OC)Oc1ccc([N+](=O)[O-])cc1`, the outcome in assay [1] was inactive.

Turning to `Clc1ccccc1-c1nnc(-c2ccccc2Cl)nn1`, in assay [1], the molecule was called inactive.

In the case of `CCc1ccc(C(=O)NN(C(=O)c2cc(C)cc(C)c2)C(C)(C)C)cc1`, in assay [1], the call was inactive.

As to `N#Cc1c(Cl)c(Cl)c(Cl)c(C#N)c1Cl`, the AC50 in assay [1] is 1.54 µM (active).

On to `COP(=S)(OC)Oc1ccc(SC)c(C)c1`, for which the call in assay [1], in [2], in assay [8], in assay [9] and in [6] was inactive. Moreover, the results for the AC50 in assay [7] and in assay [4] were 22.2 µM (active) and 22.5 µM (active), respectively.

Regarding `O=C1c2ccccc2C(=O)N1SC(Cl)(Cl)Cl`, the molecule was called inactive in [1].

Regarding `CC[C@H](C)[C@H]1O[C@]2(C=C[C@@H]1C)C[C@@H]1C[C@@H](C/C=C(\C)[C@@H](O[C@H]3C[C@H](OC)[C@@H](O[C@H]4C[C@H](OC)[C@@H](O)[C@H](C)O4)[C@H](C)O3)[C@@H](C)/C=C/C=C3\CO[C@@H]4[C@H](O)C(C)=C[C@@H](C(=O)O1)[C@]34O)O2` (tested in a mixture with another compound), the AC50 in [1] is 6.89 µM (active).

Consider `CC1(C)C(C=C(Cl)Cl)C1C(=O)OC(C#N)c1ccc(F)c(Oc2ccccc2)c1` (stereo not given), for which the AC50 in assay [1] was 74.3 µM (active); in [4], 11.1 µM (active). For the same molecule, the molecule was called inactive in assay [7], in assay [8] and in assay [9].

For the molecule `Cc1[nH]c(=O)n(C(C)(C)C)c(=O)c1Cl`, the outcome in assay [1] was inactive.

As to `O=[N+]([O-])c1c(Cl)c(Cl)c(Cl)c(Cl)c1Cl`, the concentration at half-maximal activity (AC50) in assay [1] was 72.3 µM (active). In addition, in the assay with AR (gene 367), the result was inactive.

With `C[C@H]1[C@H](c2ccc(Cl)cc2)SC(=O)N1C(=O)NC1CCCCC1`, in [1], the half-maximal activity concentration (AC50) is 79.9 µM (active). Moreover, in the assay with AR (gene 367), the result was inactive.

As to `O=C(O)COc1ccc(Cl)cc1Cl`, the call in [1] was inactive.

Regarding `CCCN(CCC)c1c([N+](=O)[O-])cc(C(F)(F)F)cc1[N+](=O)[O-]`, the molecule was classed as inactive (with AR (gene 367); in [8]; in [9]). Also, the AC50 in assay [4] was 27.1 µM (active).

As for `CCC(C)(C)C(=O)OC1=C(c2ccc(Cl)cc2Cl)C(=O)OC12CCCCC2`, in assay [1], the AC50 is 12.3 µM (active).

As for `CC(C)(C)C(O)C(Oc1ccc(Cl)cc1)n1cncn1` (stereo not given), in assay [1], the molecule was called inactive.

Turning to `CC1(c2ccc(Oc3ccccc3)cc2)OC(=O)N(Nc2ccccc2)C1=O` (stereo not given), the concentration at half-maximal activity (AC50) in assay [1] is 45.8 µM (active).

As for `CCC(C)(NC(=O)c1cc(Cl)c(C)c(Cl)c1)C(=O)CCl` (stereo not given), the concentration at half-maximal activity (AC50) in assay [1] is 9.16 µM (active).

`N#CN`: the call in [1] was inactive.

Source of the values: PubChem BioAssay (EPA / NIEHS).
